Only some compounds are listed: those with a hit (about 6.8% of all), similar ones and a draw of the others.
Tcruzi prolif: T. cruzi intracellular proliferation inhibitors, primary screen, cell-based, beta-gal Tulahuen parasites, NIH3T3 host, luminescence. inhibition, % at 8.34 µM. hit rate 5.9% among 77,000. T. cruzi beta-gal in NIH3T3, GalScreen luminescence, 90 h;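 active = mean inhibition above about 93%, with at least 55% of replicates each passing it, limit read from the data, passing the limit was not always enough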
C diff HTS: C. difficile growth inhibitors, primary screen, HTS; Clostridium difficile clinical isolate growth, OD600, 24 h; hits give low values; growth activity, negative = inhibition, % at 16 µg/mL (by protocol); hit rate 0.25% among 86,000;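 active = mean growth activity at or below -80% and every replicate also at or below -80%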;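 note: 0% = DMSO wells and -100% = levofloxacin 16 µg/mL wells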
Pf Dd2 inh: P. falciparum Dd2 growth inhibitors, primary screen, SYBR Green fluorescence, single dose replicates | 72 h; hits give low values | activity change, % at 10 µM | hit rate 2.3% among 94,000; in the data active = activity change below about -80%
* hit, by the source's call; ! = not active in a repeat.

How did CCCC#Cc1ccc([C@H]2[C@@H](CO)N3CCCCN(Cc4cncnc4)C[C@@H]23)cc1 do in these assays?
Tcruzi prolif: 63.4; C diff HTS: -2.1; Pf Dd2 inh: -18.7

What do the screens show for `Cc1ccc(S(=O)(=O)Nc2ccc3c(c2)C(=O)N([C@@H](C)CO)C[C@H](C)[C@@H](CN(C)C(=O)Nc2cccc4ccccc24)OCCCC[C@H](C)O3)cc1`?
Tcruzi prolif: 92.6; C diff HTS: 0.2; Pf Dd2 inh: -83.0*

What do the screens show for `COCC#Cc1ccc2c(c1)O[C@H](CN(C)CC1CCOCC1)[C@@H](C)CN([C@H](C)CO)S2(=O)=O`?
Tcruzi prolif: 7.8; C diff HTS: 1.9; Pf Dd2 inh: -29.0

What do the screens show for `CCCC(=O)Nc1ccc2c(c1)C(=O)N(C)C[C@@H](OC)[C@H](C)CN(Cc1ccccc1F)[C@@H](C)CO2`?
Tcruzi prolif: 45.6; C diff HTS: -1.4; Pf Dd2 inh: -58.0

What do the screens show for `C[C@@H]1CN([C@H](C)CO)C(=O)c2cc(NC(=O)c3ccccc3)ccc2O[C@@H](C)CCCCO[C@@H]1CN(C)S(=O)(=O)c1ccc(Cl)cc1`?
Tcruzi prolif: 94.5; C diff HTS: 11.4; Pf Dd2 inh: -82.4*

What do the screens show for `C[C@@H]1CN([C@H](C)CO)C(=O)c2c(c3ccccc3n2C)-c2ccccc2CO[C@H]1CN(C)S(=O)(=O)c1ccccc1`?
Tcruzi prolif: 72.2; Pf Dd2 inh: -75.0

What do the screens show for `COc1cccc(-c2ccc(C3[C@H]4CNC[C@@H]3N4C(=O)Nc3ccc(C(F)(F)F)cc3)cc2)c1` (stereo partly specified)?
C diff HTS: -94.1*!; Pf Dd2 inh: 8.8

Results for O=C(C1CCC1)N1CC(=O)N2[C@@H](CO)[C@@H](c3ccc(C#CCc4ccccc4)cc3)[C@@H]2C1 ?
C diff HTS: 9.2; Pf Dd2 inh: -46.9

Results for C[C@H](CO)N1C[C@H](C)[C@H](CN(C)S(=O)(=O)c2ccc(Cl)cc2)Oc2ccc(NC(=O)CCCN(C)C)cc2CC1=O ?
Tcruzi prolif: -5.2; C diff HTS: -3.1; Pf Dd2 inh: -6.1

Results for CCCNC(=O)N1CCC2(CC1)CN(S(C)(=O)=O)[C@H](CO)c1c2c2ccc(OC)cc2n1C ?
C diff HTS: 3.1; Pf Dd2 inh: -83.3*

What do the screens show for `COc1ccccc1-c1ccc(C2[C@@H]3CN(S(=O)(=O)c4ccccc4C)C[C@H]2N3)cc1` (stereo partly specified)?
C diff HTS: 49.7; Pf Dd2 inh: -21.2

What do the screens show for `COc1ccc(NC(=O)N(C)C[C@@H]2OCCCC[C@@H](C)Oc3ccc(NC(=O)Nc4ccc(C(F)(F)F)cc4)cc3C(=O)N([C@@H](C)CO)C[C@@H]2C)cc1`?
C diff HTS: -8.0; Pf Dd2 inh: -78.9

Results for CCCC#Cc1ccc2c(c1)[C@H]1[C@H](CCN1Cc1ccccc1F)[C@@H](CO)N2 ?
C diff HTS: 13.9; Pf Dd2 inh: -82.7*

What do the screens show for `C[C@@H]1CN([C@@H](C)CO)C(=O)c2cc(NC(=O)NC3CCCCC3)ccc2O[C@@H](C)CCCCO[C@H]1CN(C)CC1CCCCC1`?
Tcruzi prolif: 83.8; Pf Dd2 inh: -84.7*

How did C[C@@H]1CN([C@H](C)CO)C(=O)c2cc(C3=CCCCC3)cnc2O[C@H]1CN(C)C(=O)c1ccccn1 do in these assays?
Tcruzi prolif: 32.5; C diff HTS: -0.5; Pf Dd2 inh: 18.5

Results for CCCC#Cc1ccc([C@@H]2[C@@H](C#N)N(C(=O)C3CCOCC3)[C@H]2CO)cc1 ?
Tcruzi prolif: 63.1; C diff HTS: -2.1; Pf Dd2 inh: -23.3

What do the screens show for `Cn1cnc(S(=O)(=O)N2CC[C@@H]3[C@H](CO)Nc4ccc(-c5cccc(F)c5)cc4[C@@H]32)c1`?
Tcruzi prolif: 93.1; C diff HTS: -13.0; Pf Dd2 inh: 13.8

How did FC(F)(F)c1cccc(CN2[C@@H]3CNC[C@H]2[C@@H]3c2ccc(-c3cccnc3)cc2)c1 do in these assays?
C diff HTS: 11.0; Pf Dd2 inh: -84.2*

How did O=C([C@H]1[C@H](CO)[C@H]2Cn3c(ccc(C4=CCCC4)c3=O)[C@H]2N1Cc1nccs1)N1CCCCC1 do in these assays?
Tcruzi prolif: 67.7; C diff HTS: 4.4; Pf Dd2 inh: 10.2
